From PubChem BioAssay AID434970 (Sanford-Burnham Center for Chemical Genomics, 2010)
About 310 (2.8%) of roughly 11,000 compounds were called active. Rule as the data show it: active = activity change below about -85%; inactive = the rest. For the sample, actives were picked, then their nearest neighbours and some compounds at random.

Test system: intestinal alkaline phosphatase [Mus musculus]
Experiment: activators of mouse IAP, confirmation, biochemical, luminescence, single concentration (AID 434970)
Settings: purified mouse IAP, CDP-Star luminescence, 30 min, at 10 µM; activation factor: measured here: IAP activation factor, stronger effect = higher value; activity change, negative = activation: stronger effect = lower value

| Structure (SMILES) | activation factor | activity change, negative = activation |
| --- | --- | --- |
| COc1ccc(Cc2nc3ccc(C(=O)NCc4ncc(C)[nH]4)cc3o2)cc1OC | 0.927 | 7.3% (inactive) |
| CCCCC(=O)Nc1ccc(F)c(Cl)c1 | 1.05 | -5.3% (inactive) |
| COc1ccc(C2C(C(=O)Nc3ccccc3)=C(C)N=C3SCC(=O)N32)cc1 (stereo not drawn) | 0.843 | 15.7% (inactive) |
| O=C(NCC1CCN(Cc2cccc(Cl)c2)CC1)Nc1ccccc1Cl | 2.17 | -118% (active) |
| Cc1cccc(NC(=O)/C(=C\c2ccco2)NC(=O)c2cccs2)c1 | 0.978 | 2.15% (inactive) |
| Fc1ccc(CNc2nc(-c3ccco3)cc(C(F)(F)F)n2)cc1 | 0.991 | 0.9% (inactive) |
| CCn1nnnc1SCC(=O)c1cccc(OC)c1 | 0.96 | 4.05% (inactive) |
| O=C1NC2(CCCCC2)C(=O)N1c1ccccc1 | 1.08 | -7.85% (inactive) |
| CCN(CC)S(=O)(=O)c1ccc2c(c1)nc(SCc1nc3ccsc3c(=O)[nH]1)n2CC | 0.992 | 0.85% (inactive) |
| COc1cccc(CNC(=O)c2ccc(NC(=O)C3CCCO3)cc2)c1 (stereo not drawn) | 0.932 | 6.8% (inactive) |
| O=C(Nc1ccccc1)Nc1cc(Cl)cc(Cl)c1 | 3.41 | -241% (active) |
| COc1ccc(C2=NO[C@@H]3C(=O)N(c4cccc(C)c4C)C(=O)[C@H]23)cc1OC | 0.93 | 6.95% (inactive) |
| S=C(NCc1cccnc1)Nc1cc(Cl)cc(Cl)c1 | 1.38 | -38.4% (inactive) |
| FC(F)Sc1ccc(NC(=S)NC(c2ccccc2)c2ccccc2)cc1 | 3.77 | -277% (active) |
| CC(O)c1cccc(NC(=O)Nc2cccc(NC(=O)Nc3cccc(C(C)O)c3)c2)c1 (stereo not drawn) | 1.89 | -88.9% (active) |
| COc1ccc(NC(=O)Nc2ccc3c(c2)C(=O)N([C@H](C)CO)C[C@H](C)[C@@H](CN(C)S(=O)(=O)c2ccccc2)O3)cc1 | 1.98 | -97.7% (inactive) |
| COc1ccc(C2CC(c3ccc(Cl)cc3)=NN2c2ccc(S(N)(=O)=O)cc2)cc1 (stereo not drawn) | 1.6 | -59.8% (inactive) |
| CCOC(=O)c1cccc(NC(=O)Nc2ccc(OCC)cc2)c1 | 1.88 | -87.6% (inactive) |
| C=CCNc1nc(Nc2ccc(OC)cc2)nc(OC)n1 | 0.992 | 0.8% (inactive) |
| COc1ccccc1[C@H]1C(c2cccc(Cl)c2)=NN(c2ccccc2)[C@@H]1CO | 1.54 | -54.1% (inactive) |

| Structure (SMILES) | activation factor | activity change, negative = activation |
| --- | --- | --- |
| COc1ccc2c(C)c(C(=O)O)oc2c1 | 0.933 | 6.65% (inactive) |
| CCc1ccccc1NC1=NCC(=O)N1Cc1ccccc1 | 1 | -0.1% (inactive) |
| CC(=O)NCC(=O)N(c1c(C)n(C)n(-c2ccccc2)c1=O)C1(C(=O)NC2CCCC2)CCCCC1 | 0.98 | 2.05% (inactive) |
| CCn1nccc1C(=O)Nc1ccc(Cl)c(Cl)c1 | 0.952 | 4.85% (inactive) |
| C#CCOCCOCCOCCNc1nc(N2CCN(C(=O)CCCCCCCCCCNC(=O)Cn3cc(CCCCCN)nn3)CC2)nc(N2CCN(C(=O)CCCCCCCCCCNC(=O)[C@H]([C@@H](C)CC)n3cc(CCCCCN)nn3)CC2)n1 | 3.67 | -267% (active) |
| O=S(=O)(NCc1cccs1)c1cccc(S(=O)(=O)N2CCCCC2)c1 | 0.903 | 9.65% (inactive) |
| NC(=O)C1CCN(c2ncnc3c(-c4ccccc4)nsc23)CC1 | 0.947 | 5.35% (inactive) |
| Fc1ccc2[nH]c3c(NCCN4CCOCC4)ncnc3c2c1 | 1.07 | -7.05% (inactive) |
| Cc1cccc(NC(=O)NCCCCc2ccccc2)c1 | 2.38 | -138% (active) |
| COc1ccc(/C=N/NC(=O)c2cc(-c3ccccc3OC)nc3ccccc23)cc1COC(C)=O | 0.929 | 7.05% (inactive) |
| CCOc1cc(/C=N\NC(=O)c2ccc(NC(=O)CC)cc2)ccc1OC(=O)c1ccccc1 | 1.02 | -1.9% (inactive) |
| O=C(COc1c(F)c(F)cc(F)c1F)NC(=O)NC1CCCC1 | 1.08 | -7.8% (inactive) |
| Cc1ccc(NC(=S)NCCSc2ccc(Cl)cc2)cc1 | 1.45 | -45.4% (inactive) |
| O=C(Nc1ccc2c(c1)OCCO2)C1CCN(S(=O)(=O)c2cccc3nsnc23)CC1 | 0.988 | 1.25% (inactive) |
| O=C(Nc1cccc(C(F)(F)F)c1)Nc1ccc(N2CCCC2)c(S(=O)(=O)Nc2ccccc2Cl)c1 | 1.67 | -66.9% (inactive) |
| C#CCOCCOCCOCCNc1nc(N2CCN(C(=O)CCCCCCCCCCNC(=O)[C@H]([C@@H](C)CC)n3cc(CCCCN=C(N)N)nn3)CC2)nc(N2CCN(C(=O)CCCCCCCCCCNC(=O)[C@@H]([C@H](C)O)n3cc(C)nn3)CC2)n1 | 14.6 | -1360% (active) |
| COc1ccccc1C(=O)Nc1ccc(CN2CCCCC2)cc1 | 0.94 | 6% (inactive) |
| COC(=O)[C@H]1C2CCC(C(=O)OC)(CC2)[C@H]1C(=O)OC | 0.915 | 8.55% (inactive) |
| C[C@H](CO)N1C[C@H](C)[C@@H](CN(C)S(=O)(=O)c2ccc(F)cc2)Oc2ccc(NC(=O)Nc3ccc4c(c3)OCO4)cc2C1=O | 1.82 | -81.6% (inactive) |
